Experimental data taken from PubChem BioAssay (NCI).
This is part of a sample that, as a whole, favours compounds with a hit. Of some 83,000 tested, about 20% had one in any assay.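 Negative percent growth values reflect cell death: -40 means 40% of the cells present at the start died, and -100 means all died.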 Unmarked numbers belong to inactive results. Calls of active or inactive are those of the source. Rule for the calls: active = growth percent below 10; inactive = the rest.

Columns and labels:
Assay in all cases: NCI-60 one-dose screen, 48 h (100 = growth as untreated, 0 = no growth, -100 = all killed)
Conditions in all cases: 10 µM unless noted
NCI-H23 lung = test system: NCI-H23 lung
NCI-H226 lung = test system: NCI-H226 lung
NCI-H322M lung = test system: NCI-H322M lung
HOP-62 NSCLC = test system: HOP-62 NSCLC
NCI-H460 lung = test system: NCI-H460 lung
HOP-92 NSCLC = test system: HOP-92 NSCLC
NCI-H522 lung = test system: NCI-H522 lung
A549/ATCC NSCLC = test system: A549/ATCC NSCLC
786-0 renal = test system: 786-0 renal
COLO 205 colon = test system: COLO 205 colon

SMILES	growth (NCI-H23 lung)	growth (NCI-H226 lung)	growth (NCI-H322M lung)	growth (HOP-62 NSCLC)	growth (NCI-H460 lung)	growth (HOP-92 NSCLC)	growth (NCI-H522 lung)	growth (A549/ATCC NSCLC)	growth (786-0 renal)	growth (COLO 205 colon)
Cc1ccc(N2CCN(C3=C(Cl)C(=O)c4ncccc4C3=O)CC2)cc1	35.6%	93.2%	97.4%	73.1%	44.8%	84.4%	45.2%	91.3%	99.5%	75.3%
CCCCc1nc2c(N)nc3ccccc3c2n1Cc1cccc(CN)c1	72.6%	87.1%	81.2%	57.3%	19.7%	-0.82% (active)	72.7%	69.5%	66.7%	44%
CN1CCN(Cc2ccc(NC(=O)c3cncc(C#Cc4cnc(N)nc4)c3)cc2C(F)(F)F)CC1	26.5%	12.8%	34.3%	19.3%	12.9%	-28.8% (active)	36.5%	38%	40%	13.2%
C#C[C@]1(O)CC[C@H]2[C@@H]3CC=C4c5sc(Nc6cccc(F)c6)nc5CC[C@]4(C)[C@H]3CC[C@@]21C	27.8%	43.6%	53.7%	33.4%	24.3%	61.3%	31.7%	32.6%	2.62% (active)	-9.5% (active)
COc1ccccc1/C=C/C(=O)c1nnn(-c2ccc(F)cc2)c1C	42.9%	53.1%	70.6%	72.2%	28.4%	72.9%	54%	41.7%	84.5%	72.4%
O=C(CSc1nc2ccccc2c(=O)n1-c1ccc(Cl)c(Cl)c1)Nc1ccc(S(=O)(=O)Nc2ccc(Cl)nn2)cc1	91.6%	90.9%	91.7%	87.8%	99.4%	72.5%	90%	91.9%	98.9%	94.9%
Brc1ccc(-c2cc(-c3ccc4c(c3)OCCO4)n[nH]2)s1	40.6%	75.4%	42.7%	51.3%	14.3%	64.2%	20.9%	33.3%	73.5%	28.7%
CCN(CC)c1ccc(/C=N/NC(=O)c2ccc(S(N)(=O)=O)cc2)cc1	25.1%	45.1%	28.1%	18.6%	7.17% (active)	72.3%	18.7%	26.1%	9.66% (active)	11.1%
Cc1ccc(S(=O)(=O)c2nc(-c3ccc(F)cc3)oc2S(C)(=O)=O)cc1	71.2%	83.6%	95.9%	99.8%	101%	63%	61%	96.4%	80.6%	95.1%
CC/C(=C(/c1ccc(Cl)cc1)c1ccc(OCCN)cc1)c1ccccc1	96%	105%	108%	116%	60.2%	103%	98.1%	86.2%	87.9%	18%
CC(C)(C)Nc1nc2c(OCCc3ccccc3)cccn2c1-c1ccc([N+](=O)[O-])cc1	62.4%	70.5%	64.7%	78.1%	60.8%	54.7%	41.4%	53.5%	75.1%	49%
CCOC(=O)c1cccnc1Nc1ccc(NC(=O)Nc2ccc(Cl)c(C(F)(F)F)c2)cc1	10.1%	52.4%	68.9%	54.1%	17.2%	-8.46% (active)	21%	42.8%	68%	31.7%
Brc1cccc(-c2cc(-c3ccc4c(c3)OC=CO4)[nH]n2)c1	58.2%	78%	49.8%	58.1%	15.1%	96.3%	29.4%	37.5%	70.4%	36.1%
COc1ccc(NC2=C(Br)C(=O)C(C)=C(C)C2=O)cc1OC	89.8%	88.2%	106%	104%	101%	-60.8% (active)	89.6%	98.7%	106%	125%
CN(C)c1ccc(-c2cc(-c3c[nH]c4ccccc34)nc(N)c2C#N)cc1	54.8%	62.8%	69.5%	33.3%	7.07% (active)	27.5%	2.93% (active)	25.4%	17.5%	22.1%
CCCCCCNC(=O)Oc1ccc(/C(=C(/C)c2ccc(Cl)cc2)c2ccc(OCCN3CCCCCC3)cc2)cc1	52.2%	83.2%	96.8%	76.8%	40.9%	83.6%	92.3%	74.3%	63.7%	45.7%
Fc1cccc(Cl)c1/C=N/Nc1nc(N/N=C/c2c(F)cccc2Cl)nc(N2CCCCC2)n1	44.8%	53.9%	35.8%	25.9%	19.9%	-1.32% (active)	10.4%	21.6%	28.3%	-16.7% (active)
CCCNNC(=O)c1ccc(-c2ccc(NC(=O)CCCCCCC(=O)N[C@H](C(=O)N3C[C@H](O)C[C@H]3C(=O)N[C@@H](C)c3ccc(-c4scnc4C)cc3)C(C)(C)C)cc2)cc1	37.3%	46.5%	34.7%	27.8%	31.8%	-26.7% (active)	10%	72.4%	36.9%	-31.1% (active)
NC(=O)c1ncn2c(=O)n(CCF)nnc12	94.5%	68.5%	78%	53.5%	54.9%	99.3%	82.7%	99%	61.3%	57.4%
O=C(CSc1nc2ccccc2c(=O)n1-c1ccccc1)N/N=C/c1ccc(Oc2ccc(Br)cc2)cc1	49.9%	77.6%	86.8%	63.9%	28%	73%	48.5%	42.2%	46%	44.4%
C#CCN(C)CCCOc1ccc(NC(=O)CCCCCCC(=O)NO)cc1Cl	28.1%	63.1%	26.5%	30.1%	25.8%	-14% (active)	12.8%	20.5%	39.3%	-26.1% (active)
O=C1Nc2cc(Cl)ccc2/C1=C\c1ccc(OCc2ccccc2)cc1	94.3%	92.9%	99.5%	96.2%	104%	109%	99.8%	105%	105%	110%
CN1CCN(c2ccc(Nc3nc(NCCNS(=O)(=O)c4ccccc4)c4sccc4n3)cc2)CC1	97.5%	94.2%	94.9%	98.7%	104%	57.3%	95%	104%	99.2%	110%
CSc1ccc(/C(=N/N=C(N)N)c2ccc(Cl)cc2)cc1	12.6%	27%	30.1%	6.91% (active)	-12.7% (active)	-4.16% (active)	-41.9% (active)	4.66% (active)	4.8% (active)	-89.4% (active)
O=C(CN1CCN(c2cc(=O)[nH]c3ccc(F)cc23)CC1)N(c1ccccc1)c1ccccc1	99.1%	103%	104%	102%	104%	98.4%	98.3%	115%	96%	115%
COc1cc(OC)cc(-c2cc(-c3c[nH]c4ccccc34)nc(-c3c[nH]c4ccccc34)c2C#N)c1	104%	87.3%	105%	96.3%	103%	95%	92.1%	98.5%	105%	110%
Fc1cc(F)cc(NNC(=S)c2ccccc2)c1	23.1%	49.7%	73.4%	58.4%	21.9%	-16.7% (active)	37%	31%	53.3%	108%
